{"source": "PubChem BioAssay (NCATS)", "note": "Records with an inconclusive call do not appear. Unmarked numbers belong to inactive results. Active and inactive are the calls of the source. Calls come from the whole dose curve; as a rule, active = well fitted inhibition curve with a large enough effect; inconclusive = small, poorly fitted or top-dose-only effect; inactive = flat fitted curve, though single readings scatter. % is set by controls: 0 for no effect and ±100 for the full control effect; potency is the fitted concentration of half-maximal effect.", "data": [{"experiment": "P-glycoprotein substrates identified in KB-8-5-11 adenocarcinoma cell line, qHTS therapeutic library screen (AID 1346987); note: nearly all actives have a fitted effect of over 65% in size", "settings": "KB-8-5-11 (P-gp overexpressing) viability, CellTiter-Glo, 72 h; series mostly up to 44.5 µM; activity change, negative = cytotoxicity: at the top concentration", "summary_of_the_method": "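Luminescence from CellTiter-Glo, read 5 min after addition, quantified survival of KB-8-5-11 (P-gp-overexpressing) cells exposed to compounds for 72 h. AC50 was derived from concentration-response curves.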", "values": [{"smiles": "CC1(C)CC[C@]2(C(=O)O[C@@H]3O[C@H](CO)[C@@H](O)[C@H](O)[C@H]3O)CC[C@]3(C)C(=CCC4[C@@]5(C)C[C@@H](O)[C@H](O)[C@](C)(C(=O)O)C5CC[C@]43C)C2C1O", "note": "(some centres undefined)", "activity change, negative = cytotoxicity": "-2.37% [at 17.3 µM]"}, {"smiles": "C[C@@]1(O)[C@H](O)[C@@H](CO)O[C@H]1n1ccc(N)nc1=O", "activity change, negative = cytotoxicity": "6.21%"}, {"smiles": "N[C@H]1Cc2ccccc2N(O)C1=O", "activity change, negative = cytotoxicity": "-9.03%"}, {"smiles": "CC(Oc1cc(-n2cnc3ccc(CN4CCN(C)CC4)cc32)sc1C(N)=O)c1ccccc1C(F)(F)F", "note": "(centres undefined)", "Potency": "2.59 µM (active)"}, {"smiles": "C=C(C(=O)O)C1CC(O)C2(C)CCCC(=C)C2C1", "note": "(centres undefined)", "activity change, negative = cytotoxicity": "9.08%"}, {"smiles": "CCOC(=O)c1sc(NC(=O)[C@H](C(C)C)n2c(=O)[nH]c3ccccc3c2=O)nc1C", "activity change, negative = cytotoxicity": "-7.48%"}, {"smiles": "CN(C)C(=O)NC1CCC(CCN2CCN(c3cccc(Cl)c3Cl)CC2)CC1", "note": "(centres undefined)", "activity change, negative = cytotoxicity": "-11.3% [at 9.29 µM]"}, {"smiles": "O=C(Nc1ccc(S(=O)(=O)C(F)(F)F)cc1)C1=CCN(c2ncccc2C(F)(F)F)CC1", "Potency": "14.6 µM (active)"}, {"smiles": "CC(=O)OC1C[C@]2(C)C(O)CC(C)=C[C@H](OC(=O)c3ccc(O)cc3)C2[C@]1(O)C(C)C", "note": "(some centres undefined)", "activity change, negative = cytotoxicity": "5.63% [at 17.3 µM]"}, {"smiles": "Cn1cc(S(=O)(=O)c2ccc(Cl)cc2)c2cccc(N3CCNCC3)c21", "Potency": "20.6 µM (active)"}, {"smiles": "O=S(=O)(c1ccc(S(=O)(=O)n2cnc3ccccc32)cc1)N1CCCCCC1", "activity change, negative = cytotoxicity": "-18.6% [at 17.3 µM]"}, {"smiles": "C/C=C/c1ccc2c(c1)[C@@H](C)[C@H](c1ccc(O)cc1)O2", "activity change, negative = cytotoxicity": "5.01%"}, {"smiles": "Cc1cc(C)cc(C(=O)NOCCCCCC(=O)NO)c1", "Potency": "1.3 µM (active)"}, {"smiles": "COC(=O)N(C)c1c(N)nc(-c2nn(Cc3ccccc3F)c3ncccc23)nc1N", "activity change, negative = cytotoxicity": "6.37%"}, {"smiles": "CN1CCc2nc(C(=O)N[C@@H]3C[C@@H](C(=O)N(C)C)CC[C@@H]3NC(=O)C(=O)Nc3ccc(Cl)cn3)sc2C1", "activity change, negative = cytotoxicity": "9.48%"}, {"smiles": "COC(=O)N[C@@H](C)CNc1nccc(-c2cn(C(C)C)nc2-c2cc(Cl)cc(NS(C)(=O)=O)c2F)n1", "activity change, negative = cytotoxicity": "-17.3%"}, {"smiles": "CC(=O)O[C@@H]1[C@H](O[C@@H]2O[C@@H](CO)[C@H](O)[C@H]2O)[C@@H](O[C@@H]2O[C@@H](C)[C@H](O[C@@H]3OC[C@@H](O)[C@H](O)[C@H]3O)[C@@H](O)[C@H]2O)[C@H](OC(=O)[C@]23CCC(C)(C)C[C@H]2C2=CCC4[C@@]5(C)CC[C@H](O[C@@H]6O[C@H](C(=O)O)[C@@H](O)[C@H](O)[C@H]6O[C@@H]6O[C@H](CO)[C@H](O)[C@H](O)[C@H]6O)[C@@](C)(C=O)C5CC[C@@]4(C)[C@]2(C)CC3)O[C@@H]1C", "note": "(some centres undefined)", "outcome": "inactive [at 9.29 µM]"}, {"smiles": "CC(C)=CCC[C@](C)(O[C@@H]1O[C@H](CO[C@@H]2O[C@H](CO)[C@@H](O)[C@H](O)[C@H]2O)[C@@H](O)[C@H](O)[C@H]1O)C1CC[C@]2(C)[C@@H]1[C@H](O)CC1[C@@]3(C)CC[C@H](O[C@@H]4O[C@H](CO)[C@@H](O)[C@H](O)[C@H]4O[C@@H]4O[C@H](CO)[C@@H](O)[C@H](O)[C@H]4O)C(C)(C)[C@@H]3CC[C@]12C", "note": "(some centres undefined)", "activity change, negative = cytotoxicity": "-1.53% [at 9.29 µM]"}, {"smiles": "Cc1cc(-c2cc(O)ccc2Cl)cc2nnc(Nc3ccc(OCCN4CCCC4)cc3)nc12", "Potency": "4.61 µM (active)"}, {"smiles": "CC1=CCC2C(C)(C)CCC[C@]2(C)[C@@]12CC[C@](C)(CC(=O)O)O2", "note": "(some centres undefined)", "activity change, negative = cytotoxicity": "-8.53%"}, {"smiles": "Cc1c[nH]c2nccc(Oc3c(F)cc(Nc4cc(Cl)nc(N)n4)cc3F)c12", "Potency": "1.3 µM (active)"}, {"smiles": "O=C(O)COCCN1CCN([C@H](c2ccccc2)c2ccc(Cl)cc2)CC1", "activity change, negative = cytotoxicity": "3.84%"}, {"smiles": "COc1cc(C2Oc3c(OC)cc(CCCO)cc3C2CO)ccc1O[C@H]1O[C@H](C)[C@@H](O)[C@H](O)[C@@H]1O", "note": "(some centres undefined)", "activity change, negative = cytotoxicity": "-0.443% [at 17.3 µM]"}, {"smiles": "O=C(C(c1ccccc1)c1ccccc1)N1CCN(CC(O)COc2cccc3ncccc23)CC1", "note": "(centres undefined)", "activity change, negative = cytotoxicity": "-26.3%"}, {"smiles": "C=C1C(O)C(O)C2(CC3C(C)=CCC4C(C)(CO)CCCC34C)OC2C1O", "note": "(centres undefined)", "activity change, negative = cytotoxicity": "-3.22%"}, {"smiles": "COc1ccc(/C=C/C(=O)O[C@H]2[C@H](O[C@H]3[C@@H]4C=CO[C@@H](O[C@@H]5O[C@H](CO)[C@@H](O)[C@H](O)[C@H]5O)[C@@H]4[C@@]4(CO)O[C@@H]34)O[C@@H](C)[C@H](O)[C@H]2OC(C)=O)cc1", "outcome": "inactive [at 17.3 µM]"}, {"smiles": "COc1cc2c(cc1OC)[C@@H]1[C@H](O)[C@@H](OC)C=C3CCN(C2)[C@H]31", "Potency": "5.7 µM (active)"}, {"smiles": "C=C[C@H]1CN2CC[C@H]1C[C@@H]2C(O)c1ccnc2ccc(OC)cc12", "note": "(some centres undefined)", "activity change, negative = cytotoxicity": "-3.65%"}, {"smiles": "CC(C)=CCC/C(C)=C/CC/C(C)=C/COC1OC(COC2OCC(OC3OCC(O)C(O)C3O)C(O)C2O)C(O)C(OC2OC(C)C(OC3OC(C)C(OC4OCC(OC5OC(C)C(O)C(O)C5O)C(O)C4O)C(O)C3O)C(O)C2O)C1O", "note": "(centres undefined)", "activity change, negative = cytotoxicity": "7.18% [at 9.29 µM]"}]}]}
